# S-ASM inh – human S-ASM enzyme inhibition. Potency, µM (series often up to 57.5 µM), hits mostly inhibitors. P17405. placental ASM, HMU-PC fluorogenic substrate, 60 min. hit rate 0.006% among 340,000
# Target sequence (P17405 47-631 limits assumed): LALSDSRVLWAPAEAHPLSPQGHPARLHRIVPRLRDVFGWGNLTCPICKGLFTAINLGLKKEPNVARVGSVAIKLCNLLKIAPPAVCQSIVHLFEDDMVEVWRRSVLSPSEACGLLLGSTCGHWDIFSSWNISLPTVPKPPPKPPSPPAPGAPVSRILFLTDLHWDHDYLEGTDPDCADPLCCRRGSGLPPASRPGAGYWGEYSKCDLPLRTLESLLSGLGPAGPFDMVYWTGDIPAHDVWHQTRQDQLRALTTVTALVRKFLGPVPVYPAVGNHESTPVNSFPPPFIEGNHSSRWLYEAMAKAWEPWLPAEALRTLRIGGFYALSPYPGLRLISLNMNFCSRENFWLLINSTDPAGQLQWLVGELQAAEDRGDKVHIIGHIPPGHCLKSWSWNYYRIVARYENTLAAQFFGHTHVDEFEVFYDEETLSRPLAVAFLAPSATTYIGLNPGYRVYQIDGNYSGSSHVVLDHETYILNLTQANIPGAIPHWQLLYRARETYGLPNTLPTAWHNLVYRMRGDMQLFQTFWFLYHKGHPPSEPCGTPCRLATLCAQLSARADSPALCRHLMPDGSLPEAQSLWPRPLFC
#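 HMU-PC0 cleavage (9 uM final) by human placental ASM, 60 min at 37 °C following 10 min compound exposure at RT; stopped at pH 10, fluorescence Ex 386/Em 447 nm.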
# DT40 TDP1 no CPT – qHTS for Inhibitors of human tyrosyl-DNA phosphodiesterase 1 (TDP1): qHTS in cells in absence of CPT. DT40 Tdp1-/- hTDP1 cells, no CPT, ATP luminescence, 48 h. Potency, µM (titrated, usually from 46.2 µM), actives largely listed as inhibitors. hit rate 15% among 420,000. AID 686978, 2013; also: nearly all actives have a fitted effect of over 55% in size
#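 Luminescent ATP content (CellTiter-Glo) served as the growth readout. Knockout chicken DT40 cells expressing human TDP1 were exposed to compounds without camptothecin for a minimum 48 hr at 37 °C.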
# TGFb inhibitor – TGF-b pathway inhibition | Potency, µM (highest dose often 46.1 µM), most hits filed as inhibitors | hit rate 1.2% among 410,000 | HepG2 CAGA-GFP TGF-b/SMAD3 reporter, GFP fluorescence, 18 h; TGF-beta stimulated, 500 pg/mL final; also: nearly all actives have a fitted effect of over 65% in size
#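 Inhibition of TGF-beta-driven CAGA-GFP reporter expression in HEPG2 cells is measured by cellular GFP fluorescence after 18 h stimulation with 500 pg/mL recombinant TGF-beta in 1% FBS medium at 37 degrees C.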
# IL1B secr inh – inhibitors of inflammasome signaling (IL-1 beta secretion) | THP-1 LPS/ATP IL-1B secretion, AlphaLISA, 16 h; hits give low values | hit rate 4.7% among 360,000 | activity change, % at 57.5 µM; in the data active = activity change below about -50%; inconclusive = mostly about -30% to -49%
#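 THP-1 cells pretreated 1 hr with compounds (up to 57.5 uM final), then stimulated with LPS (250 ng/mL final) plus ATP (1.25 mM final); secreted IL-1B measured by AlphaLISA after 16 hr, decreased signal indicating inhibition.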
# HepG2 viability – counter-screen for TGF-b inhibitors: cytotoxicity in HepG2 cells; HepG2 CAGA-GFP viability, ATP luminescence, 18 h; Potency, µM (highest dose often 46.1 µM), hits mostly cytotoxic; hit rate 0.76% among 410,000; AID 588856
#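 CellTiter-Glo luminescence gave cytotoxicity after 18 hours at 37 degrees C. The cells were HepG2 CAGA-GFP in 1% FBS DMEM, stimulated with 500 pg/mL TGF-beta after compound addition. %Activity was normalised to no-cell wells (complete cell-killing) and DMSO (no toxicity), and curves were fitted and classified.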
# DT40 TDP1 CPT – DT40-hTDP1 cell growth loss with CPT; chicken DT40 Tdp1-/-;hTDP1 cells + 20 nM CPT, ATP luminescence, 48 h; Potency, µM (doses to about 46.2 µM), actives largely listed as inhibitors; hit rate 12% among 420,000; also: nearly all actives have a fitted effect of over 55% in size
#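 Chicken DT40 Tdp1-/- cells complemented with human TDP1, 400 cells/well, exposed to compounds plus 20 nM camptothecin for at least 48 h at 37 C; viability read as ATP content by CellTiter-Glo luminescence.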
# A number is an active result; . = inactive; ? = inconclusive; / = not tested or not shown; ! = not confirmed by another sample. In the library only some 19% were active in any assay of this set; here they are far more common. Unless noted, calls follow the shape of the dose curve; as a rule, active = well fitted curve in the direction sought with a large enough effect; inconclusive = small, poorly fitted or top-dose-only effect, or another doubt; inactive = no such curve, though single readings can be large; an effect the other way counts as inactive or inconclusive.
SMILES,S-ASM inh,DT40 TDP1 no CPT,TGFb inhibitor,IL1B secr inh,HepG2 viability,DT40 TDP1 CPT
Cc1ccc(-c2nnc(N3CCCCCC3)c3ccccc23)cc1,.,16.4µM,.,/,.,?
O=C(COC(=O)c1nc(Cl)ccc1Cl)Nc1ccc2[nH]c(=O)[nH]c2c1,.,.,?,.,.,.
COc1ccc(C2CC(c3c(-c4ccccc4)c4cc(Cl)ccc4[nH]c3=O)=NN2C(=O)CCC(=O)O)cc1 (stereo unspecified),.,.,.,.,.,.
COc1cc(C(=O)OCc2cc(=O)n3nc(C4CCCCC4)sc3n2)cc(OC)c1OC,/,10µM,.,/,.,12µM
Cc1ccccc1OCCC(=O)Nc1cc(S(=O)(=O)N2CCCCC2)ccc1N1CCN(C)CC1,.,?,?,.,.,?
Nn1c(Cc2cccc3ccccc23)n[nH]c1=S,.,.,.,.,.,.
Cc1ccccc1Cn1c(=O)n(CC2CCC(C(=O)NCCc3ccccc3)CC2)c(=O)c2ccccc21 (stereo unspecified),.,29.1µM,.,.,.,20.6µM
Fc1ccccc1N1CCN(c2ncnc3nc[nH]c23)CC1,.,.,.,.,.,.
COc1ccc(NC(=O)c2cc(-c3cc(F)ccc3OC)n[nH]2)cn1,/,?,.,/,.,?
O=C(C1CCCN(S(=O)(=O)c2cccc3cccnc23)C1)N1CCN(c2ccccc2F)CC1 (stereo unspecified),.,15µM,.,.,.,23µM
CC(CNC(=O)c1ccc(Nc2nc3ccccc3n3nnnc23)cc1)c1ccccc1 (stereo unspecified),/,?,.,/,.,?
CCOc1ccc2cc(S(=O)(=O)N3CCCCC3)ccc2c1,.,?,.,.,18µM,29µM
Cc1ccc(C(=O)Nc2cccc(C(F)(F)F)c2)cc1NC(=O)c1nccn1C,.,.,?,.,.,.
CCCCOCCCNC(=O)C[C@@H]1C[C@@]2(C(=O)OCC)CCCC=C2N(Cc2ccc(Cl)cc2Cl)C1=O,/,18µM,/,-79,/,?
Cc1ccc(S(=O)(=O)c2cn(C)c3cc(N4CCCC(C)C4)c(F)cc3c2=O)c(C)c1 (stereo unspecified),/,23µM,.,/,.,23µM
CC[C@@H](NC(=O)[C@@H](Cc1ccccc1)NC(=O)CC[C@H]1O[C@@H](n2ccc(=O)[nH]c2=O)[C@H](O)[C@@H]1O)c1ccccc1,/,.,.,.,.,.
CCc1nc2ccc(C(=O)N3CCN(S(=O)(=O)CC)CC3)cn2c1N(C)CCC(C)C,/,?,.,.,3.2µM,?
CCN(CC)CCOc1ccc(/C(=C(/Cl)c2ccccc2)c2ccccc2)cc1,.,23.1µM,?,?,10µM!,23.1µM
OC(c1ccccc1)(c1ccccc1)C1CCN(CCCOc2cccc(OC(F)(F)F)c2)CC1,/,16.4µM,/,-51.0,/,16.4µM
O=C(O)COCC(=O)N1CCCN(c2nccc(C(F)(F)F)n2)CC1,.,.,.,.,.,.
CCN(c1ccccc1)S(=O)(=O)c1cccc(C(=O)N2CCN(S(=O)(=O)c3ccccc3)CC2)c1,/,?,.,.,.,?
CSc1cccc(N2C(=O)N(CC(=O)NCc3ccccc3Cl)c3ccccc3S2(=O)=O)c1,/,16µM,.,/,.,?
C[C@H](NC(=O)c1nc[nH]c1C(=O)N[C@@H](CCCCNC(=O)OC(C)(C)C)C(=O)OC(C)(C)C)C(=O)OC(C)(C)C,.,?,?,.,.,?
Cc1cccc(-n2cnc(C(=O)NNC(=S)Nc3ccc(Cl)cc3)c2)n1,.,12µM,.,.,.,7.3µM
COc1ccc(CNC(=O)/C(C#N)=C2\N=C(NC(=O)c3cccs3)c3ccccc32)cc1,.,?,.,.,.,25.9µM
SMILES,S-ASM inh,DT40 TDP1 no CPT,TGFb inhibitor,IL1B secr inh,HepG2 viability,DT40 TDP1 CPT
CC(C)(C)OC(=O)N1CCC(C(=O)Nc2ccc(C(=O)NC3CC3)cc2)CC1,.,.,.,.,.,.
N#CC(c1ccccc1)C(CC(=O)c1ccccc1)c1ccccc1 (stereo unspecified),/,?,.,.,.,?
O=C1[C@@H](Oc2ccccc2)[C@@H](c2ccccc2)N1c1cccnc1,.,13µM,.,.,.,?
Cc1ccc(Cn2c(CO)cnc2SCC(=O)Nc2ccc(C)c(Cl)c2)cc1,/,23.1µM,?,/,.,18.4µM
O=C(C[C@H]1CC[C@@H]2[C@H](COC[C@@H](O)CN2C(=O)C2CC2)O1)NCc1ccccc1Cl,/,.,/,.,/,.
O=C(COC(=O)c1cc(S(=O)(=O)N2CCOCC2)ccc1Cl)Nc1ccccc1Cl,.,.,.,.,.,.
CCn1cc(C(=O)N2CCN(c3ccc([N+](=O)[O-])cc3)CC2)c(=O)c2ccc(C)nc21,.,?,.,.,.,?
CC1(C)Cc2nc3nc(SCC(=O)Nc4ccccc4)nc(N)c3cc2CO1,.,.,.,.,.,.
Cc1ccc(C(O)c2ncc(-c3cccc4ccccc34)[nH]2)cc1F (stereo unspecified),/,?,?,.,.,?
Cn1ccc2c(N3CCCC3)cc3c(c21)C1CCC3C1 (stereo unspecified),/,14.6µM,?,.,.,20.6µM
CNc1nc(-c2ccc3c(c2)CCN3C(=O)c2cccc(F)c2)cs1,.,20.6µM,.,?,.,23.1µM
CC(=O)N1CCC[C@@]2(CCN(C(=O)Nc3cccc(C#N)c3)C2)C1,/,.,/,/,/,.
COc1cccc(-c2nc(CS(=O)(=O)CC(=O)NC3CCCc4ccccc43)c(C)o2)c1 (stereo unspecified),.,18µM,?,.,.,23µM
Nc1cccc2cccnc12,/,5.6µM,.,/,.,1.8µM
Cc1cccc(NC(=O)c2ccc(N(C)C3CCCCC3)c([N+](=O)[O-])c2)n1,.,16µM,.,?,.,21µM
Cc1ccc(S(=O)(=O)NCCc2ccncc2)cc1,.,.,.,.,.,?
COc1ccc(NS(=O)(=O)NC(=O)c2cn(C)c3ccccc23)cc1,.,.,.,.,.,.
CC(C)OC(=O)n1c(=S)oc2ccccc21,.,?,.,.,.,?
O=C1C(=Cc2cccc(O)c2O)SC(=S)N1CCCN1CCOCC1,/,14.6µM,.,.,.,13µM
Cc1cccc(NC(=O)c2nc[nH]c2C(=O)NCCCCCNC(=O)OC(C)(C)C)c1,.,16µM,?,-75,.,15µM
Cc1ccc(Cn2c(=O)n(-c3cccc(C(F)(F)F)c3)c(=O)c3c(C)c(C)sc32)c(C)c1,/,?,.,/,.,?
CCN1CCN(C(=O)COCc2cc(-c3ccc4c(c3)OCO4)on2)CC1,.,.,.,.,.,.

# Screening data as filed in PubChem BioAssay.
